Data on 40 molecules can be found in PubChem BioAssay (NCATS).

Structures are written as SMILES. Values without a mark were called inactive. The source made the active and inactive calls. Calls come from the whole dose curve; as a rule, active = well fitted curve in the direction sought with a large enough effect; inconclusive = small, poorly fitted or top-dose-only effect, or another doubt; inactive = no such curve, though single readings can be large or run the other way.

Sequence of Alpha-galactosidase (Coffea arabica) (Q42656 whole entry, looked up): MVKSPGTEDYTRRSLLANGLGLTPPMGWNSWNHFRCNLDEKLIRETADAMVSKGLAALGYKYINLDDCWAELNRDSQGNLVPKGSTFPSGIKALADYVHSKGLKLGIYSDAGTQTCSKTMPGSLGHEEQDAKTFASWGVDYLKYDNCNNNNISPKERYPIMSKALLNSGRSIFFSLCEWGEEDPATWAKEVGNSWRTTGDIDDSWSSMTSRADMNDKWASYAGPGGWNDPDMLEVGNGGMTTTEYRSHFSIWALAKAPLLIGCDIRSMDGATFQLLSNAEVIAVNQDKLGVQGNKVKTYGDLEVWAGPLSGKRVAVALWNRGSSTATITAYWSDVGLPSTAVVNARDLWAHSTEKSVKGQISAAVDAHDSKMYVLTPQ

The assay concerns the target Alpha-galactosidase (Coffea arabica) (UniProt Q42656). Nature of the assay: Counterscreen for Glucocerebrosidase Inhibitors: qHTS Assay for Coffee Bean alpha-Galactosidase at pH 4.5 (AID 957).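 Note: plate controls were enzyme alone for no effect and no enzyme for full effect.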 To be noted: purified coffee bean alpha-galactosidase, fluorogenic substrate; series mostly up to 76.9 µM; activity change, negative = inhibition: at the top concentration. The method in brief: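 Green coffee bean enzyme (2 nM final) was incubated with compounds (0.7 nM to 77 uM) and 4-methylumbelliferyl alpha-D-galactopyranoside (80 uM final) in 50 mM citric acid, 0.005% Tween-20, pH 4.5, 20 min at room temperature; AC50 from Hill fits.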
In general terms: Counterscreens check selectivity or assay interference.
With `Cn1cc(C(F)(F)F)nc1-c1ccc(OC[C@@H](O)CNCCOc2ccc(O)c(C(N)=O)c2)cc1`, the “activity change, negative = inhibition” value was 3.99%. `c1ccc2c(c1)CCC[C@H]2C1=NCCN1`: the “activity change, negative = inhibition” value is -0.0753%.

Regarding `C[C@]12CC3CC(N)(C1)C[C@@](C)(C3)C2`, the “activity change, negative = inhibition” value is -2.6%. For the molecule `C[C@@](N)(Cc1ccc(O)cc1)C(=O)O`, the molecule was classed as inactive. With `C[C@@H]1C[C@@H]2[C@H]3CCC4=CC(=O)C=C[C@]4(C)[C@]3(F)[C@@H](O)C[C@@]2(C)[C@@]1(O)C(=O)CO`, the “activity change, negative = inhibition” value was -0.934%.

On to `C[C@@H]1CNCCN1S(=O)(=O)c1cccc2cnccc12`, for which the “activity change, negative = inhibition” value is -0.861%. On to `O=C(O)[C@H]1CCCNC1`, for which the “activity change, negative = inhibition” value is -3.62%.

As to `CC1=C(C(=O)O)N2C(=O)[C@@H](NC(=O)[C@@H](N)C3=CCC=CC3)[C@@H]2SC1`, the “activity change, negative = inhibition” value is 4.79%. In the case of `COc1cc2c(cc1C(F)(F)F)N(C(=O)Nc1cc(F)cc(-c3cccnc3)c1)CC2`, the “activity change, negative = inhibition” value was 0.101%.

Consider `C#C[C@H](N)CCC(=O)O`, for which the “activity change, negative = inhibition” value is -0.475%. On to `N[C@H](Cc1cccc(-c2ccccc2CP(=O)(O)O)c1)C(=O)O`, for which the “activity change, negative = inhibition” value was 4.06%. Turning to `NC(N)=N[C@H](CCC(=O)O)C(=O)O`, the “activity change, negative = inhibition” value is 0.944%. Consider `OC[C@H]1O[C@@H](n2cnc3c(NCCc4ccccc4)ncnc32)[C@H](O)[C@H]1O`, for which the “activity change, negative = inhibition” value is 1.99%.

For the molecule `CCCCCCCCCCCCCCCCCCNC(=O)OC[C@@H](COP(=O)([O-])OCC[n+]1ccsc1)OC`, the “activity change, negative = inhibition” value is -0.355%. Same read-out and setting: in the case of `CCCCC/C=C\C[C@H](O)/C=C\c1cccc(C[C@H](O)CCCCO)n1` it was 1.42%; in that of `C=CCN1CCc2cc(O)c(O)cc2[C@H](c2ccccc2)C1`, 1.96%. For `C[C@@H](CCc1ccc(O)cc1)NCCc1ccc(O)c(O)c1`, the “activity change, negative = inhibition” value was 1.26%. On to `CCn1ccnc1C[C@@H]1COc2ccccc2O1`, for which the “activity change, negative = inhibition” value was -0.846%. Same read-out and setting: with `FC(F)(F)c1cc(CO[C@@H]2CCCN[C@H]2c2ccccc2)cc(C(F)(F)F)c1` the figure was -13.5%; with `C[C@@H]1c2cccc(O)c2C(O)=C2C(=O)[C@@]3(O)C(O)=C(C(N)=O)C(=O)[C@@H](N(C)C)[C@@H]3[C@@H](O)[C@@H]21`, -2.89%.

Consider `C[C@@]12CCC(=O)C=C1CC[C@@H]1[C@@H]2[C@H](O)C[C@]2(C)[C@@H]1CC[C@]2(O)C(=O)COC(=O)CCC(=O)O`, for which the “activity change, negative = inhibition” value was 2.54%. As to `S=C(Nc1ccccc1)Nc1nccs1`, the “activity change, negative = inhibition” value is -0.585%. For `CN1CCc2cc(O)c(O)cc2[C@H](c2ccccc2)C1`, the “activity change, negative = inhibition” value is 0.723%. In the case of `CO[C@]1(C2=NCCN2)COc2ccccc2O1`, the “activity change, negative = inhibition” value is 0.665%. Consider `O=c1ccn([C@@H]2O[C@@H](COP(=O)(O)OP(=O)(O)O)[C@H](O)[C@@H]2O)c(=O)[nH]1`, for which the “activity change, negative = inhibition” value is 2.26%.

For `O=C(/C=C\c1ccc(O)cc1)c1ccc(O)cc1O`, the “activity change, negative = inhibition” value is -10.9%. Consider `CCOC(=O)C1=C(C)NC(C)=C(C(=O)OC)[C@H]1c1cccc(Cl)c1Cl`, for which the “activity change, negative = inhibition” value was -3.18%.

For the molecule `CN1CCc2cccc3c2[C@@H]1Cc1ccc(O)c(O)c1-3`, the “activity change, negative = inhibition” value is -2.52%. Consider `CC(=O)S[C@@H]1CC2=CC(=O)CC[C@@]2(C)[C@H]2CC[C@]3(C)[C@H](CC[C@@]34CCC(=O)O4)[C@H]12`, for which the “activity change, negative = inhibition” value is -0.574%. On the same count and under the same terms, in the case of `CC1=C(C(=O)O)N2C(=O)[C@@H](NC(=O)[C@@H](N)c3ccccc3)[C@@H]2SC1` it was 0.14%; in that of `C[C@H](N=C(NC#N)Nc1ccncc1)C(C)(C)C`, 0.516%; in that of `C[C@H]1CN(S(=O)(=O)c2cccc3cnccc23)CCN1`, -3.69%. With `CCNC(=O)[C@@H]1O[C@@H](n2cnc3c(N)nc(NCCc4ccc(CCC(=O)O)cc4)nc32)[C@H](O)[C@@H]1O`, the “activity change, negative = inhibition” value is 3.77%. Regarding `N[C@H](Cc1ccc(F)cc1)C(=O)O`, the “activity change, negative = inhibition” value was -1.08%. The same measure, in the same setting: in the case of `N[C@@H](CO)C(=O)O` it was -0.248%; in that of `CSC(N)=NCCC[C@@H](N)C(=O)O`, -0.48%. Regarding `COc1cc2nc(N3CCN(C(=O)[C@H]4CCCO4)CC3)nc(N)c2cc1OC`, the “activity change, negative = inhibition” value is 5.8%. The same measure, in the same setting: with `CC(C)[C@H]1C(=O)C(C(N)=O)=C(O)[C@]2(O)C(=O)C3=C(O)c4c(O)ccc(N(C)C)c4C[C@H]3C[C@@H]12` the figure was -1.93%. On to `Nc1ccc(CCNc2ncnc3c2ncn3[C@@H]2O[C@@H](CO)[C@H](O)[C@@H]2O)cc1`, for which the “activity change, negative = inhibition” value was 2.09%. Take `CC(=O)O[C@@H](C)C[N+](C)(C)C`: the “activity change, negative = inhibition” value was 0.484%.
